Test results taken from PMC4336329 (PLoS ONE, 2015).
In all, about 310,000 compounds went through this assay and about 14,000 (4.5%) showed an effect of 50% or more. The effect is printed as a negative number. This excerpt belongs to a sample that is enriched for strong results.

target: human ether-à-go-go-related gene (hERG) potassium channel (human, UniProt Q12809); assay: primary screen, population patch clamp on CHO cells stably expressing hERG; higher = less effect of the substance
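Note: peak tail current of the secondary pulse compared with the same well before compound.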

Chain of human ether-à-go-go-related gene (hERG) potassium channel (Q12809 whole entry, looked up): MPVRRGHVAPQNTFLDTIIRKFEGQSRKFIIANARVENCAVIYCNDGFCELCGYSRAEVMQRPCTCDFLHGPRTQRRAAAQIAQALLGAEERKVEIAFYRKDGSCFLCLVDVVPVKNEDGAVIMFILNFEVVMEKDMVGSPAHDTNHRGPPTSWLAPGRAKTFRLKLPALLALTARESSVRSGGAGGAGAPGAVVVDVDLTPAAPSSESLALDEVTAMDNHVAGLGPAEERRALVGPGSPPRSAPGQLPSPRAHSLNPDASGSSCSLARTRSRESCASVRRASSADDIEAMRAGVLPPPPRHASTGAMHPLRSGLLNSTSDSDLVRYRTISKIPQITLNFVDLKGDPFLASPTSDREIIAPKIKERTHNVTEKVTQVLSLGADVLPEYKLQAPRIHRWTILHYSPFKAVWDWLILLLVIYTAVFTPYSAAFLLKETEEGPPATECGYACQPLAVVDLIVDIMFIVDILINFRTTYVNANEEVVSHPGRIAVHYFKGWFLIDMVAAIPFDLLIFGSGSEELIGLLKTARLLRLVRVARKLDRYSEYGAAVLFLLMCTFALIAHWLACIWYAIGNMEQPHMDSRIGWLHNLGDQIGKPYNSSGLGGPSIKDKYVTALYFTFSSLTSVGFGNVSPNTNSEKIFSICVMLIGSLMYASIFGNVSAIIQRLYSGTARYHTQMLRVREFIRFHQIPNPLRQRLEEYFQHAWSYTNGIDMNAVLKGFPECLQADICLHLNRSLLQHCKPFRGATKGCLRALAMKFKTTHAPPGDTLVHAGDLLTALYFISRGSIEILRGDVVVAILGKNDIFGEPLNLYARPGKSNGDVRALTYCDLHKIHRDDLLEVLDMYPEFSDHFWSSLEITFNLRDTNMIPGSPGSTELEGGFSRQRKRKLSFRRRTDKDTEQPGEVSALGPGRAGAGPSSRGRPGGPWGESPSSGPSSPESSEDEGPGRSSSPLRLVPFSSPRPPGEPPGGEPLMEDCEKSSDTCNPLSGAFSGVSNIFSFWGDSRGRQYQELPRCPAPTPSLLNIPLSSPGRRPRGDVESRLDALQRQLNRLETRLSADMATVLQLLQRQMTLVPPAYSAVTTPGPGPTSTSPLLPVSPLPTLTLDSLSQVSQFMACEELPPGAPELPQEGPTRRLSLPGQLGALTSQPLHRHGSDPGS

Compound | hERG current change (%, negative = inhibition) at 10uM
COC(=O)c1c(NC(=O)CSc2nccn2C)sc(C)c1C | -15.8%
O=C(COC(=O)CNC(=O)c1ccco1)Nc1ncc(Cl)cc1Cl | 7.02%
COc1ccc(N2CCN(Cc3nc(N)nc(N4CCCc5ccccc54)n3)CC2)cc1 | -27.9%
CC1CCN(C(=O)CSc2nc(=O)n3ccccc3n2)CC1 | 8.67%
CCC(C)NC(=O)C1CCN(S(=O)(=O)c2ccc(-n3cnnn3)cc2)CC1 (stereo not drawn) | 3.26%
CCCCN(C)CCCNC(=O)c1cc(-c2cccnc2)nc2ccccc12 | -60.1%
O=P(NS(=O)(=O)c1ccc(Br)cc1)(Oc1ccccc1)Oc1ccccc1 | 12.2%
O=C(C1CC(=O)N(c2ccc(Cl)cc2)C1)N1CCOCC1 (stereo not drawn) | -0.293%
COc1ccc(CCN2C(=O)CC(Cc3ccccc3)C2=O)cc1OC (stereo not drawn) | -17.2%
O=S(=O)(c1ccc(Cl)cc1)N1CCN(Cc2c[nH]c3ccccc23)CC1 | -18.8%
CCOc1cc(CNCCO)c(Cl)cc1OCC(=O)NCCc1ccccc1 | -6.82%
Cc1ccc(-c2nnc(Cc3ccc([N+](=O)[O-])cc3)o2)cc1 | -64.9%
CCN(C(=O)C(C)OC(=O)CCCNC(=O)c1ccc(Cl)cc1)c1ccccc1 (stereo not drawn) | -25.1%
O=C1NC(=O)C(CCc2ccncc2)(Cc2cccc(Cl)c2Cl)C(=O)N1c1ccc(Br)cc1 (stereo not drawn) | -11%
NS(=O)(=O)c1ccc(-c2cccc(/C=C3\SC(=O)NC3=O)c2)cc1 | 7.87%
COc1ccc(-c2ncc(CN3CCN(CCC(C)C)C(CCO)C3)cn2)cc1 (stereo not drawn) | -43.4%
O=C(CCN1CCOCC1)c1ccc(Cl)cc1 | 28.3%
c1ccc(NC2=NCCN2CCCC2CCCC2)cc1 | -53.4%

Compound | hERG current change (%, negative = inhibition) at 10uM
C/C=C\C=C\C(=O)N1CC2(CC(c3cccc(NC(=O)COc4ccc(Cl)cc4)c3)=NO2)C[C@H]1C(N)=O (stereo partly drawn) | -76.9%
Cc1ccc(C2(c3noc(CN4CCC(c5ccncc5)CC4)n3)CCCC2)cc1 | -55.5%
O=C(O)c1ccc(COc2ccccc2/C=C2\NC(=O)N(Cc3ccccc3)C2=O)cc1 | 24.5%
OCC1(Cc2ccccc2)CCN(C2CCN(c3ccccc3F)CC2)CC1 | -68.8%
O=C(O)CC1c2ccccc2CCN1S(=O)(=O)c1ccccc1 (stereo not drawn) | -1.51%
COc1ccccc1/C=C(/C#N)C(=O)O | 18.5%
COc1ccc2c(c1)CCc1c(C(=O)Nc3cc(C)n(Cc4ccc(Cl)cc4)n3)noc1-2 | -30.5%
CCn1cc(C(=O)N2CCCCC2)c(=O)c2cc(S(=O)(=O)N3CCC(C)CC3)ccc21 | -18.4%
O=C(NCCCN1CCCC1=O)c1ccccc1NS(=O)(=O)c1ccc(Br)cc1 | 1.59%
Cc1ccc(Cl)cc1NC(=S)N(CCCN1CCN(C)CC1)Cc1ccco1 | -52.3%
N#Cc1ccc(C(=O)CN2CCN(c3ccccc3)CC2)cc1 | -42.8%
CC(=O)Nc1ccc(S(=O)(=O)N2CCN=C2C)cc1 | 5.24%
CCCCCCCCN=Cc1c(O)[nH]c(=O)[nH]c1=O | 4.9%
COc1ccc(NC(=O)CN(C)C(=O)c2cn(-c3ccccc3)nc2-c2ccc(Cl)cc2)cc1 | 12.1%
CCCC(=O)Nc1ccc(C)c(O)c1 | 4.76%
CC1CCCCN1CC(=O)NC(=O)NCc1ccccc1 (stereo not drawn) | 16.8%
Cc1cc(C(=O)N2CCN(c3ccc([N+](=O)[O-])cc3)CC2)c(C)o1 | -73.5%
